# In all, about 220,000 compounds went through this assay and about 910 (0.41%) were called active. The full list was thinned out, with actives kept by preference. Entries with a potency or affinity are not part of this list. Values without a mark were called inactive.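 The calls were made as follows: active = primary inhibition above the hit cutoff, then over 50% inhibition at one or more dose response concentrations (cut at about 23% in these data, passing the limit was not always enough); inconclusive = conflicting primary data, or primary hits not chosen for dose response; inactive = low primary inhibition, or under 50% at every dose.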
# Molecular target: Aminopeptidase N (Plasmodium falciparum (isolate 3D7)) (UniProt O96935)
# Sequence (O96935 whole entry, looked up): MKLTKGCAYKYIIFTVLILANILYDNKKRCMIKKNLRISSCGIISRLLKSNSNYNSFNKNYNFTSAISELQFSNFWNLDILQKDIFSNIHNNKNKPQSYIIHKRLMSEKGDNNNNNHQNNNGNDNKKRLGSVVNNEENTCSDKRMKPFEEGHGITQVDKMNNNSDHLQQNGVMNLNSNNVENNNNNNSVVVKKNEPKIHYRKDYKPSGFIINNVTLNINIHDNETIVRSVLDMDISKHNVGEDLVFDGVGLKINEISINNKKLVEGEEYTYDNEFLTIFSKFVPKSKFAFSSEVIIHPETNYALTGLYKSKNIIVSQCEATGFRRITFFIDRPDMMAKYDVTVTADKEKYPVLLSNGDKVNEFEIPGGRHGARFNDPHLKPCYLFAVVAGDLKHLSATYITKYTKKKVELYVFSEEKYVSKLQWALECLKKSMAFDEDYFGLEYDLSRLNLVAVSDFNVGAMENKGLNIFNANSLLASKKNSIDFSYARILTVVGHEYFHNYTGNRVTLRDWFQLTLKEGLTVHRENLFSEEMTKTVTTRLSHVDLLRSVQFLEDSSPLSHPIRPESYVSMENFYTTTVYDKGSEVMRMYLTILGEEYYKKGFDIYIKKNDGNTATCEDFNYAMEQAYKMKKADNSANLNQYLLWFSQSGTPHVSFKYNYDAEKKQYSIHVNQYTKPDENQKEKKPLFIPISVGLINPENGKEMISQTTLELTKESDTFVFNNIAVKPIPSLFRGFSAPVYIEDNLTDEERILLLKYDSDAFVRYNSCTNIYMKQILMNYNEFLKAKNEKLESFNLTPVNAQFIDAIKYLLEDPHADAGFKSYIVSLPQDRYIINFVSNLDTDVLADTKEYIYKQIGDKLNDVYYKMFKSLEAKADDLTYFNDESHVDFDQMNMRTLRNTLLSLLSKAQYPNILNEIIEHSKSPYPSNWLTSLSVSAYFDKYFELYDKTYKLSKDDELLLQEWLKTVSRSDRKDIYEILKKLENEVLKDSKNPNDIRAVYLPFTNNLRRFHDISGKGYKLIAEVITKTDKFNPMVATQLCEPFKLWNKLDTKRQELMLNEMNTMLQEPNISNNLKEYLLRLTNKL
# Assay: malaria alanyl aminopeptidase activity blockers – biochemical, fluorogenic H-Leu-NHMec substrate, 1536-well (AID 1445);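 also: plate controls were DMSO full reaction for no effect and no enzyme background for full effect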
# Conditions: recombinant M1AAP, H-Leu-NHMec fluorogenic kinetic assay
# [1] = at 30 µM, active compounds read high unless noted
smiles,measurement,setting,value
COc1ccc(Nc2nc(C(=O)N(CCO)Cc3ccccc3)cs2)cc1,inhibition,[1],0.85%
Cc1ccc(NC(=O)CC2NCCN(Cc3ccccc3)C2=O)cc1 (centres undefined),inhibition,[1],8.69%
Cc1ccc(N(CC(=O)NN=C2CCN(C)CC2)S(=O)(=O)c2ccccc2)c(C)c1,inhibition,[1],-0.06%
O=C(Cn1cnc([N+](=O)[O-])n1)N/N=C/c1ccc2ccccc2c1,inhibition,[1],10.2%
CCOC(=O)N1CCN(c2c(NCCCN(C)c3ccccc3)c(=O)c2=O)CC1,inhibition,[1],6.93%
CCCc1nnc(NC(=O)Cn2c(=O)oc3ccccc32)s1,inhibition,[1],-0.7%
CCOC(=O)C(CC)/C(C)=N/NC(=O)c1ccc([N+](=O)[O-])cc1 (centres undefined),inhibition,[1],2.15%
C=C1CCN([C@H](C(=O)NCc2ccco2)C(C)C)S(=O)(=O)c2ccccc21,inhibition,[1],11%
COc1ccc(NC(=O)N2CCCC2C(=O)Nc2ccc(C)cc2)cc1 (centres undefined),inhibition,[1],-3.34%
CC(=O)c1cccc(NC(=O)N2CCCC2C(=O)Nc2cc(C)ccc2C)c1 (centres undefined),inhibition,[1],-1.28%
CC1(C)CC(=O)C2=C(C1)N=C1SCCC(=O)N1C2c1cccc([N+](=O)[O-])c1 (centres undefined),inhibition,[1],18%
Cc1c(NC(=O)c2ccccc2NS(=O)(=O)c2ccc(F)cc2)c(=O)n(-c2ccccc2)n1C,inhibition,[1],20.1%
Cc1c(NS(=O)(=O)c2cccc(C(=O)NCc3ccncc3)c2)c(=O)n(-c2ccccc2)n1C,inhibition,[1],-2.28%
Cc1c(NS(=O)(=O)c2ccc(C(=O)NCc3ccccc3)cc2)c(=O)n(-c2ccccc2)n1C,inhibition,[1],0.49%
Cc1ccc(S(=O)(=O)Nc2c(C)n(C)n(-c3ccccc3)c2=O)cc1C(=O)NCc1ccccn1,inhibition,"at 30 µM, active compounds read high",28.8% (active)
same,inhibition,at 100 µM (top of the series),42.4%
CC(=O)Nc1ccc(S(=O)(=O)Nc2c(C)n(C)n(-c3ccccc3)c2=O)cc1,inhibition,[1],0.31%
Cc1c(NC(=O)c2ccccc2NS(=O)(=O)c2ccc(Br)cc2)c(=O)n(-c2ccccc2)n1C,inhibition,[1],24.5% (active)
CC1=C(CCN2CCN(C(C)C)C(CCO)C2)C(C)(C)CCC1 (centres undefined),inhibition,[1],2.23%
CCn1c(Cn2nnc(-c3ccccc3)n2)nnc1SCC(=O)Nc1cccc(C(C)=O)c1,inhibition,[1],0.07%
COc1ccc(/C=N/NC(=O)c2cc(Br)ccc2O)cc1Cn1cc(Cl)cn1,inhibition,[1],0.18%
O=c1[nH][nH]c(-c2ccccc2)c1C=Nc1ccc(C(F)(F)F)cc1,inhibition,[1],2.58%
CC1=C(C#N)c2nc(N)c(C#N)c(C)c2/C1=C\c1ccc(C)cc1,inhibition,[1],6.97%
CC1=C(C#N)c2nc(N)c(C#N)c(C)c2/C1=C\c1ccc(OCC(=O)O)c(Cl)c1,inhibition,[1],11.5%
